About 230 (0.21%) of roughly 110,000 compounds showed an effect of 50% or more. This is one part of a sample in which strong results are shown more often than they occur.
biological target: DPAP1 (Plasmodium falciparum, UniProt Q8IIJ9); experiment: primary screen, percent inhibition; read by cleavage of a fluorogenic dipeptide substrate; higher = more effect of the substance; set-up: species or system P. falciparum D10 trophozoite lysates; single well
Experimental: HTS was performed in black 384-well plates. The first and last two columns of each plate contained our negative (DMSO) and positive (10 μM JCP410) controls, and the 20 central columns the test compounds at 10 μM. Compounds were first diluted 50-fold into assay buffer (50 mM sodium acetate, 5 mM MgCl2, 10 mM β-mercaptoethanol, and 0.1% CHAPS, pH 5.5) from a 10 mM DMSO stock plates. One microliter of this 200 μM intermediate stock plate was dispensed into the assay plate. […] After 30 min, the reaction was quenched with 20 μL of 0.5 M acetic acid, and the fluorescent intensity measured at 523 nm (λex = 492 nm) using an Analyst HT multimode plate reader (Molecular Devices).
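Also: 30 min substrate incubation versus DMSO and 10 µM JCP410 controls.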

DPAP1, sequence (Q8IIJ9 whole entry, looked up): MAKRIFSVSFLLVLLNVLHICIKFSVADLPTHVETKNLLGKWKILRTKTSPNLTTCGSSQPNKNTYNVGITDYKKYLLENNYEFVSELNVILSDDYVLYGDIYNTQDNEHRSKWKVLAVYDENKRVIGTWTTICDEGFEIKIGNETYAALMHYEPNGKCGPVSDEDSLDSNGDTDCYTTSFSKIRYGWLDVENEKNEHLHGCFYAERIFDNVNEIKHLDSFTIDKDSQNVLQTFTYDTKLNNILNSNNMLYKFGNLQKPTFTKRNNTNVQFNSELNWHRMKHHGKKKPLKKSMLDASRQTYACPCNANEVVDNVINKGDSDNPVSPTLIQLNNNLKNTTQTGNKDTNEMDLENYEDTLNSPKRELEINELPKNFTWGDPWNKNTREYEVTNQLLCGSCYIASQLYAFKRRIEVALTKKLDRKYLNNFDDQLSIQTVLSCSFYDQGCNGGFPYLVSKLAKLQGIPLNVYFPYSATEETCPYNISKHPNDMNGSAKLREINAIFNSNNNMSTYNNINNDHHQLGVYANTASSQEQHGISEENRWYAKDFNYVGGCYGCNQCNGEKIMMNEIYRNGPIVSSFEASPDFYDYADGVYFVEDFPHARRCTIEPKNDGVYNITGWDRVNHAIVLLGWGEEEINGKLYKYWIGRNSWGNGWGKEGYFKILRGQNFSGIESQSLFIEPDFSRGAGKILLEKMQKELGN

SMILES	% Inhibition @ 10 uM [%]
CCc1nnc(NC(=O)CSc2nc(C(F)(F)F)cc(C)c2C#N)s1	59.2
c1ccc(CC2CCN(c3ncnc4sc5c(c34)CCCC5)CC2)cc1	2.92
Cc1cc2c(c(S)n1)C(=O)O/C2=C\c1c[nH]nc1-c1cccs1	43.6
CCOC(=O)c1cc2c(=O)n3ccccc3nc2n(CCOC)/c1=N\C(=O)C(C)(C)C	-2.04
Cc1cc(S(=O)(=O)N2CCC(n3c(O)nc4ccccc43)CC2)ccc1-n1cnnn1	-0.671
O=C1/C(=C/c2ccc(F)cc2)CCC1C1CCCC1 (stereo not drawn)	23.4
Cc1nnc2c(NCc3ccccc3)nc3ccc(C(=O)c4ccccc4)cc3n12	0.454
COc1ccc2nc(C)n3c4ccccc4c(NC(C)=O)c3c2c1	2.4
CCOC(=O)C1=C(CN2CCN(C(=O)OCC)CC2)NC(=O)NC1c1cccs1 (stereo not drawn)	-3.36
CC1CC2(C)CC(C(=O)O2)C1C(=O)O (stereo not drawn)	-1.76
Cc1cc2c(c(S)n1)C(=O)O/C2=C\c1c[nH]nc1-c1ccc(F)cc1	26
COc1ccc(-c2nc3scc(CCNC(=O)c4cc(OC)c(OC)c(OC)c4)n3n2)cc1	5.49
CCCc1nc(N)c(C#N)c(-c2ccccc2)c1CC	-0.631
NC(=O)C1CCCN(C2CCc3ccccc3C2)C1 (stereo not drawn)	-1.5
COc1cc(C2NCCc3c2[nH]c2ccccc32)ccc1OC(C)C (stereo not drawn)	1.02
COc1ccc2cc3cc(C(=O)N4CCN(Cc5ccccc5)CC4)sc3nc2c1	4.61
Cc1ccc(O)c(/C=N/c2c(C)nn(C)c2C)c1	7.26
O=c1c2c3c(sc2[nH]c(=S)n1-c1ccccc1)CN(Cc1ccccc1)CC3	57.7
Cc1ccc(C2CC(=O)N3CN(CCc4ccccc4)CSC3=C2C#N)cc1 (stereo not drawn)	64
COc1ccc(N(C(C)C(=O)Nc2ccc(C(C)C)cc2)S(C)(=O)=O)cc1 (stereo not drawn)	-1.57
COc1ccc(C(=O)N2c3ccccc3C(C)(c3ccccc3)CC2(C)C)cc1 (stereo not drawn)	-2

SMILES	% Inhibition @ 10 uM [%]
Cc1nc2c(=O)oc3ccccc3c2n1C	4.35
C=C(C)CSc1nc(N)c2c3c(sc2n1)CCC3	4.37
Cc1ccc(-c2nnc(SCC(=O)N3CCC(C)CC3)o2)cc1C	1.3
CCOC(=O)/C=C(\C)N1N=C2c3ccc(OC)cc3CCC2C1c1cccc(F)c1 (stereo not drawn)	73.1
CCOc1cccc(-n2cc(-c3ccccc3)nc2S)c1	42.6
C#CCSc1nc(-c2ccccc2)cc(C(F)(F)F)c1C#N	-10.2
Nn1c(S)nnc1-c1ccccc1	1.63
CCOc1ccc(-c2cc(C)n3nc(C(=O)NCc4ccco4)cc3n2)cc1	0.221
CCCC1CCC(C2=N/C(=C\c3cc(OC)c(OC)cc3OC)C(=O)O2)CC1 (stereo not drawn)	-3.33
COc1ccc(-c2cc(-c3ccccc3)nc3sc(C(N)=O)c(N)c23)cc1	76
O=C(c1ccccc1)c1conc1C(=O)c1ccc(Br)cc1	4.52
CCOc1ccc(C(=O)CCNC(C(=O)O)C(C)CC)cc1 (stereo not drawn)	71
COc1cc(OC)cc(C(=O)Nc2ccc3c(c2)oc2ccccc23)c1	-4.91
CCOC(=O)N1CCN(C(=O)CSc2nnc(Cc3cccn3C)n2-c2ccc(OC)cc2)CC1	-5.76
COc1ccc(-c2cc(C(=O)N3CCOCC3)c3ccccc3n2)cc1	0.245
Nc1nc(S)nc2sc3c(c12)CCN(Cc1ccccc1)C3	54.1
c1ccc2c(c1)CCN(c1ncnc3c1nnn3Cc1cccc3ccccc13)C2	-0.0678
CCOc1ccc(Nc2nc(-c3cccs3)cs2)cc1	-1.37
CCOc1ccc(CC(=O)Nc2sc3c(c2C(N)=O)CCCC3)cc1OCC	-13.5
COc1cc2c(CC(=O)Nc3ccccc3)c(O)c(C)c(NCc3ccccc3)c2cc1OC	13.4
O=C1c2cccc3cccc(c23)C(=O)N1O	13.1

SMILES	% Inhibition @ 10 uM [%]
CCCC(=O)n1nc2c3c(cccc31)C(=O)c1ccccc1-2	-2.75
CC(Oc1ccc(F)cc1)C(=O)Nc1sc2c(c1C(N)=O)CCC2 (stereo not drawn)	2.44
CC1CCN(S(=O)(=O)c2ccc(NC(=O)c3ccc(-c4ccccc4)cc3)cc2)CC1	2.13
CNS(=O)(=O)c1cn(CC(=O)NCc2ccccn2)cc1S(=O)(=O)NC	-7.87
COc1ccccc1-c1coc2cc(OCC(=O)O)ccc2c1=O	-1.92
Cc1cccc(-n2c(C)cc(/C=C3\C(=N)N4N=C(S(C)(=O)=O)SC4=NC3=O)c2C)c1	52.6
CC12CC3CC(C)(C1)CC(OCCNC(=O)c1noc4c1COc1ccccc1-4)(C3)C2	49
O=C1NC(=O)/C(=C/c2ccc(-c3ccc(O)c(C(=O)O)c3)o2)S1	64.8
COc1ccc(-c2cc(C(F)(F)F)nc(SCC(=O)N3CCOCC3)n2)cc1	-8.55
Cc1ccc(S(=O)(=O)c2cc3c(=O)n4ccccc4nc3n(C)c2=N)cc1	57.9
O=C1NC(=S)NC(=O)C1=Cc1ccccc1OCCO	-6.17
COc1cc(-c2nnc3sc(-c4ccc(C(C)(C)C)cc4)nn23)cc(OC)c1OC	2.89
CN(CCNC(=O)c1noc2c1COc1ccccc1-2)C1CCCCC1	2.73
CN(c1ccc(C(=O)Nc2ccc(F)cc2)cc1)S(=O)(=O)c1ccccc1	-7.56
O=C(Nc1ccc([N+](=O)[O-])cc1)c1ccc(-c2ccccc2)cc1	2.62
COc1ccc(/C=C2\C(=N)N3N=C(S(C)(=O)=O)SC3=NC2=O)cc1	-5.27
COc1ccc(Br)cc1C1CC(=O)N2CN(Cc3ccco3)CSC2=C1C#N (stereo not drawn)	60.5
CCOC(=O)N1CCN(C(=O)CSc2nc(-c3ccc(C)cc3)cn2-c2ccc(OC)cc2)CC1	77.3
COc1cc(-c2nnc3sc(-c4ccc(C)c(C)c4)nn23)cc(OC)c1OC	29.8
CCCCSc1nnc2c(n1)[nH]c1ccccc12	2.86
Cc1ccc(NC(=O)C(C)Oc2ccccc2C)c(C)c1 (stereo not drawn)	6.79
